The source of these data is PubChem BioAssay (NCATS).

Unmarked numbers belong to inactive results. Records with an inconclusive call do not appear. The source made the active and inactive calls. Unless noted, calls follow the shape of the dose curve; as a rule, active = well fitted curve in either direction with a large enough effect (not every such curve was filed as active); inconclusive = small, poorly fitted or top-dose-only effect, or another doubt; inactive = flat fitted curve, though single readings scatter. Where only a bound is given, the exact number is not on record here.

The target in assay [1] is Lysosomal acid glucosylceramidase (Homo sapiens) (UniProt P04062). Description: Glucocerebrosidase-p2 (AID 348; in the data active = potency below about 10 µM; also: potency is read from the fitted curve at half-maximal effect). The conditions noted are these: purified GBA, blue fluorogenic substrate, 40 min. The procedure, abridged: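 Compounds titrated from 0.6 nM upwards against 0.2 nM enzyme in pH 5.9 citric acid/KH2PO4, taurocholate, tween-20; blue fluorogenic substrate 80 uM, 40 min room temperature, stopped and read Ex 365/Em 440 for AC50.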
Sequence of Lysosomal acid glucosylceramidase (Homo sapiens) (P04062 whole entry, looked up): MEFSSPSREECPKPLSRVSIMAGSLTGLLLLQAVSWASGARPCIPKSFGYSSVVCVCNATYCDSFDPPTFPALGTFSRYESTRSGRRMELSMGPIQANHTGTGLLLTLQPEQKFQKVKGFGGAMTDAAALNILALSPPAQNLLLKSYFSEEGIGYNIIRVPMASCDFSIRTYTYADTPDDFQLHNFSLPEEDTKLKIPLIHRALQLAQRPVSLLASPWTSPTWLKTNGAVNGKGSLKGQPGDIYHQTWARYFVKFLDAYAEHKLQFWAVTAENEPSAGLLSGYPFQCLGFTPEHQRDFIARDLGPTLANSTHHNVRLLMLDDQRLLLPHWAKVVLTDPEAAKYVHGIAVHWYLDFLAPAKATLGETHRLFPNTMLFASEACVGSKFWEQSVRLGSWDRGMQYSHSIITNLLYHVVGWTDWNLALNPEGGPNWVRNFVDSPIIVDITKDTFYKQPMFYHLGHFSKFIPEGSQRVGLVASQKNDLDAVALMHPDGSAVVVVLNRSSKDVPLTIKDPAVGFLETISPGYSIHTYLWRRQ

Assay [2] is described as follows: AP1 Signaling Pathway (AID 357).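 Also: ME-180 reporter cells stimulated with EGF at its EC50 level; % is scaled to controls: 0 for no effect and ±100 for the full control effect.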 The conditions noted are these: ME-180 AP-1-bla reporter, EGF-induced, beta-lactamase ratio, 5 h; at 7.69 µM (top of the series) unless noted. The procedure, abridged: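 In this screen, ME-180 cells in Opti-MEM with 0.5% dialyzed FBS received EC50 EGF and compound titrations for 5 h. AP-1 reporter beta-lactamase was detected via CCF4 ratio, giving AC50 for positive and negative modulators.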

A short description of assay [3]: Stat Signaling Pathway (AID 446).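 Also: ME-180 cervical cancer cells given 40 pM IL-6 alongside compound; SIE-controlled beta-lactamase reporter measured as 460/530 nm FRET emission ratio; % is scaled to controls: 0 for no effect and ±100 for the full control effect.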 The conditions noted are these: ME-180 SIE beta-lactamase reporter, IL-6 stimulated, 5 h; at 7.69 µM (top of the series) unless noted. The procedure, abridged: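 ME-180 cells carrying a SIE-driven beta-lactamase reporter are stimulated with 40 pM IL-6 for 5 h at 37C in the presence of compound. The 460/530 nm FRET substrate ratio is read after 2.5 h at RT. Data are normalised to 300 pM IL-6 and to 125 nM JAK inhibitor controls.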

For assay [4], the target named is Glucocorticoid receptor (Homo sapiens) (UniProt P04150). Description: GR-GFP Redistribution (AID 450;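 active = compounds whose dose series gives a full or clear partial fitted curve of increased nuclear translocation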; also: potency is read from the fitted curve at half-maximal effect). The conditions noted are these: U2OS GR-GFP nuclear translocation, laser cytometry, 2 h.
Sequence of Glucocorticoid receptor (Homo sapiens) (P04150 whole entry, looked up): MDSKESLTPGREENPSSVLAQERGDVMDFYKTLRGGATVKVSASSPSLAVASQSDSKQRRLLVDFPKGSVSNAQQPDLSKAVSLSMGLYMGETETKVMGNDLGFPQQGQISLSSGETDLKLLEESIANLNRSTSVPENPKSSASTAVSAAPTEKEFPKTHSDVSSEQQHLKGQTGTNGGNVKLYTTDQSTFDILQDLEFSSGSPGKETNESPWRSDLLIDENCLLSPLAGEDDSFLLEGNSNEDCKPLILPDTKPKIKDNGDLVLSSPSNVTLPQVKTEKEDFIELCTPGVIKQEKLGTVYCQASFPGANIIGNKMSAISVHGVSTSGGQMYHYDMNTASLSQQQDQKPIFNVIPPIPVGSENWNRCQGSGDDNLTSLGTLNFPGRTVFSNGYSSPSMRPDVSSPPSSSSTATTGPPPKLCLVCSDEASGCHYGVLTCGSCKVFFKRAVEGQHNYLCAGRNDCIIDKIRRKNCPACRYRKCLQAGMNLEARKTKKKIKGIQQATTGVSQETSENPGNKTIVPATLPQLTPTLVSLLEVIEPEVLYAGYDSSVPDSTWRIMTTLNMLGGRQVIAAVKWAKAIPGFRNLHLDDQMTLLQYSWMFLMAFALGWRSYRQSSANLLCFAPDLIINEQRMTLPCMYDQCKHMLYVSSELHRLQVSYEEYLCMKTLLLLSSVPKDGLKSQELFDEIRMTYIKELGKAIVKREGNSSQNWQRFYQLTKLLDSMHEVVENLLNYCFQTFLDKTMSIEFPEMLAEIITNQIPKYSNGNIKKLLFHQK
The target is the same in assay [5]. Description: GR-EFC Redistribution (AID 451; calls by dose curve; also: potency is read from the fitted curve at half-maximal effect). Conditions: CHO-K1 GR-EFC translocation, beta-gal luminescence, 2 h. In short, it runs like this:
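CHO-K1 cells stably expressing nuclear-localized β-gal enzyme acceptor and GR fused C-terminally to the enzyme donor fragment; ligand-driven nuclear translocation restores β-gal by complementation. Compounds titrated up to 46 uM final, 2 h at 37 °C; luminescence read.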

Assay [6] concerns the target Mitogen-activated protein kinase 10 (Mus musculus) (UniProt Q61831). Description: JNK3 AlphaScreen Assay (AID 530).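 Also: kinase came from lysate of stimulated human HepG2 cells; signal reports phosphorylation of biotinylated GST-cJun 1-79 at Ser73 with 10 µM ATP; % is scaled to controls: 0 for no effect and ±100 for the full control effect.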 Conditions: JNK3 lysate, c-Jun phosphorylation; series mostly up to 11.4 µM. The procedure, abridged: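 Inhibitors reduce antibody binding to phosphorylated biotin-cJun, lowering AlphaScreen luminescence. Lysates from HepG2 cells pre-activated by IL-1beta plus TNF-alpha supplied JNK3; compounds were titrated.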
A general note: Bead proximity is the source of the signal in Alpha formats.

Assay [7] concerns the target 3',5'-cyclic-AMP phosphodiesterase 4B (Homo sapiens) (UniProt Q07343). Description: qHTS Assay for Inhibitors of PDE-IV (AID 607; active = well fitted activation curve with a large enough effect in the main read-out, with a control signal flat, not every such curve was filed as active; also: % of control where 0% means no effect). The conditions noted are these: HEK293 ACTOne CNG channel cells, membrane potential fluorescence; series mostly up to 22.9 µM. In short, it runs like this:
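HEK293 ACTOne cells with CNG channel (1000/well), endogenous PDE4; membrane potential dye, compounds up to 22.9 uM final. Fluorescence Ex 535/Em 590; RO 20-1724 (100 uM final) as reference.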

Assay [8] deals with Cytochrome P450 3A4 (Homo sapiens) (UniProt P08684). Description: qHTS Assay for Activators of Cytochrome P450 3A4 (AID 885; active = well fitted curve in the direction sought with a large enough effect; an effect the other way counts as inactive or inconclusive; also: nearly all actives have a fitted effect of over 65% in size). Conditions: recombinant CYP3A4, Luciferin-PPXE luminescence, 60 min; series mostly up to 11.4 µM. In short, it runs like this:
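Human CYP3A4 (20 nM) with Luciferin-PPXE at 25 uM (its KM) in 200 mM KPO4; 10 min compound preincubation, then NADPH regeneration and 60 min reaction at RT. Luciferin read by luminescence; normalized to 57 uM ketoconazole full inhibition.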
(In general: In qHTS, concentration-response curves come from the screen itself.)

A short description of assay [9]: qHTS Assay for Identification of Small Molecule Agonists for Hypoxia Response Element Signaling Pathway (AID 914; active = well fitted activation curve with a large enough effect in the signal ratio, with a control signal flat, not every such curve was filed as active; the % refers to the signal ratio; also: % of control where 0% means no effect). The conditions noted are these: ME-180 (cervical carcinoma) HRE-bla reporter, beta-lactamase ratio, CoCl2, 17 h; activation: hits give high values. In short, it runs like this:
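Positive modulation of EC50 CoCl2-induced hypoxia response element signaling is measured in ME-180 cells with a beta-lactamase reporter. Compounds are titrated, incubation runs 17 hours, and %Activity derives from the blue/green ratio.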

For assay [10], the target named is Cytochrome P450 3A4 (Homo sapiens) (UniProt P08684). Description: qHTS Assay for Inhibitors and Substrates of Cytochrome P450 3A4 (AID 884; active = well fitted curve in the direction sought with a large enough effect; an effect the other way counts as inactive or inconclusive; also: potency is read from the fitted curve at half-maximal effect; nearly all actives have a fitted effect of over 50% in size). The conditions noted are these: recombinant CYP3A4, Luciferin-PPXE luminescence; series mostly up to 57.1 µM. The procedure, abridged:
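20 nM human CYP3A4 with 25 uM Luciferin-PPXE (at KM) in 200 mM KPO4, preincubated 10 min with compound; NADPH regeneration started a 60 min RT reaction. Luciferin detected by luminescence, normalized to 57 uM ketoconazole as full inhibition.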

Assay [11] addresses Cytochrome P450 2C19 (Homo sapiens) (UniProt P33261). Description: qHTS Assay for Inhibitors and Substrates of Cytochrome P450 2C19 (AID 899; active = well fitted curve in the direction sought with a large enough effect; an effect the other way counts as inactive or inconclusive; also: potency is read from the fitted curve at half-maximal effect; nearly all actives have a fitted effect of over 60% in size). Conditions: recombinant CYP2C19, luciferin-H EGE luminescence; series mostly up to 11.4 µM. In short, it runs like this: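 In 50mM KPO4, the reaction held 5nM enzyme and KM-level (10uM) Luciferin-H EGE; it ran 60 min at 37C after NADPH regeneration and a 10 min compound preincubation. Luminescence values were scaled to 57uM ketoconazole as complete inhibition.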

The target in assay [12] is Cytochrome P450 2D6 (Homo sapiens) (UniProt P10635). Description: qHTS Assay for Inhibitors and Substrates of Cytochrome P450 2D6 (AID 891; active = well fitted curve in the direction sought with a large enough effect; an effect the other way counts as inactive or inconclusive; also: potency is read from the fitted curve at half-maximal effect; nearly all actives have a fitted effect of over 60% in size). The conditions noted are these: recombinant CYP2D6, luciferin-ME EGE luminescence; series mostly up to 11.4 µM. In short, it runs like this:
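Human CYP2D6 (5 nM) with 30 uM Luciferin-ME EGE (at Km) in 100 mM KPO4, compound preincubated 10 min, then NADPH regeneration system for 60 min at room temperature. Luciferin read by luminescence; normalized to 1.43 uM quinidine.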

Sequence of Cytochrome P450 3A4 (Homo sapiens) (P08684 whole entry, looked up): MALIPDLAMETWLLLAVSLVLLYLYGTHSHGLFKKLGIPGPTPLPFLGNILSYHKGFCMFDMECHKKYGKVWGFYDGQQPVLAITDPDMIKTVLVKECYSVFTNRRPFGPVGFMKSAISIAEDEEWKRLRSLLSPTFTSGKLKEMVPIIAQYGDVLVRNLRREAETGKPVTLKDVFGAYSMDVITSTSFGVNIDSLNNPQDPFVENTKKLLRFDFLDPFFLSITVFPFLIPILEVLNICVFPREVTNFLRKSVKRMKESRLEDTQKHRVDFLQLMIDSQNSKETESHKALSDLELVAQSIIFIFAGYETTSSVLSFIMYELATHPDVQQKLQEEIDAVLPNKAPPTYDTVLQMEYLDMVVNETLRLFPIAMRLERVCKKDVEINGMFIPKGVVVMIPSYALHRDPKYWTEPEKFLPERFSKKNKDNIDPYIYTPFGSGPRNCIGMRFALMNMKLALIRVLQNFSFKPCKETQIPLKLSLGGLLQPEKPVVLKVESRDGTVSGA
Sequence of Cytochrome P450 2D6 (Homo sapiens) (P10635 whole entry, looked up): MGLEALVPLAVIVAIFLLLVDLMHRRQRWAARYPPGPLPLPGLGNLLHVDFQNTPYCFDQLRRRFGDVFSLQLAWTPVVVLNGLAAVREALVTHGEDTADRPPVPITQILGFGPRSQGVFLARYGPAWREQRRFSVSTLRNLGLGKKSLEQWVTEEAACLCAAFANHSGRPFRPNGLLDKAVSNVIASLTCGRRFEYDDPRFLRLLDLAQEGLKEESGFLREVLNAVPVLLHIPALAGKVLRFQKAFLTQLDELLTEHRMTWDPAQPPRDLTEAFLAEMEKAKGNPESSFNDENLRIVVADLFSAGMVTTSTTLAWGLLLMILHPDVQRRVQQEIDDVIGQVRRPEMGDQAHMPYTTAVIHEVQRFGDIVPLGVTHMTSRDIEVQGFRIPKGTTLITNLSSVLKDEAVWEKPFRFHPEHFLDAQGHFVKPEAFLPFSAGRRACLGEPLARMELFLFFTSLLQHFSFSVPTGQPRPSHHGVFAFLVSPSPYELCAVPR
Sequence of 3',5'-cyclic-AMP phosphodiesterase 4B (Homo sapiens) (Q07343 whole entry, looked up): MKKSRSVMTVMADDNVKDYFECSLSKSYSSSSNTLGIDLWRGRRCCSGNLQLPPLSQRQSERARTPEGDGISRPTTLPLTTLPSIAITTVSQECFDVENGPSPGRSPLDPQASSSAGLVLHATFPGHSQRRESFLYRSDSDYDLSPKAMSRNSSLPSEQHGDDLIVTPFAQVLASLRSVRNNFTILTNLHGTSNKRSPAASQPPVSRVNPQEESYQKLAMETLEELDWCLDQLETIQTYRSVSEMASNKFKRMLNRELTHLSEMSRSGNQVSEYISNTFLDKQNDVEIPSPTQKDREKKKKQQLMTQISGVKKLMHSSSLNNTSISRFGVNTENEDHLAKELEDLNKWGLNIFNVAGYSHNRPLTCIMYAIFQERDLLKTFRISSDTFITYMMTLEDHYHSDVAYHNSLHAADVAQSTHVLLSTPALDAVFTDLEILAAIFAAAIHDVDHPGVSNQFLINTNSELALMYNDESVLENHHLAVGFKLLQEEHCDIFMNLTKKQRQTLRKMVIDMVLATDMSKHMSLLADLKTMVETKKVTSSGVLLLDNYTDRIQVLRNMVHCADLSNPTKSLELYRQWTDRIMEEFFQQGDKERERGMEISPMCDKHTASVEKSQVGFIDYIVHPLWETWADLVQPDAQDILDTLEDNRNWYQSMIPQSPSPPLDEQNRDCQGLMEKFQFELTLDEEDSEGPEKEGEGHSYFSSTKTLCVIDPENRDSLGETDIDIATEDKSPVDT
Sequence of Cytochrome P450 2C19 (Homo sapiens) (P33261 whole entry, looked up): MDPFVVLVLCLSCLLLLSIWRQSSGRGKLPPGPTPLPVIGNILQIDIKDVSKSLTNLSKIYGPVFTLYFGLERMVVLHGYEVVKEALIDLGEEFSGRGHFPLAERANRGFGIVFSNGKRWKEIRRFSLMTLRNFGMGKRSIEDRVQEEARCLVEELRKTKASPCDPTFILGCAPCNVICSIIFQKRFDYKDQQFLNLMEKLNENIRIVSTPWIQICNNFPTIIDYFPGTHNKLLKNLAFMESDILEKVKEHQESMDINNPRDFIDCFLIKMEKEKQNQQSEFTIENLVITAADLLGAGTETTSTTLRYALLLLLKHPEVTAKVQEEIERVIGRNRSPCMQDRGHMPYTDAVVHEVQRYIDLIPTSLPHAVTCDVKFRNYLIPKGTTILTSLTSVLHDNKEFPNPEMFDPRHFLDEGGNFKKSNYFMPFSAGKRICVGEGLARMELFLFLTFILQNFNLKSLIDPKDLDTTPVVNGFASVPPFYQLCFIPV

As for `O=c1cnc2cnc(N3CCNCC3)nc2n1CCc1ccccc1`, the Potency was greater than 11.4 µM in [1], greater than 9.22 µM in assay [4] and greater than 46 µM in assay [5]. Also, the activity change, negative = inhibition in [2] was -5.27%. For the same compound, the activity, negative = inhibition in assay [3] was -12.8%. Further, the Potency result in assay [6], in assay [7] and in assay [8] was “inactive” in each case.
Take `CC(C)(C)c1ccc(O)c(CN(Cc2cc(C(C)(C)C)ccc2O)c2ccccc2)c1`: the results for the Potency in assay [1], in assay [4] and in assay [5] were greater than 11.4 µM, greater than 46 µM and greater than 9.22 µM, respectively. The activity change, negative = inhibition in assay [2] is 4.11%. For the same compound, in [3], the activity, negative = inhibition is 2.48%. The Potency result in assay [6] and in assay [7] was “inactive” throughout. Further, the activation in assay [9] was 12.3%.
As for `O[C@@H](C1=C/C(=C\c2ccncc2)c2ccccc21)c1ccncc1`, the Potency in [1] was greater than 11.4 µM; in assay [4], greater than 46 µM; in assay [5], greater than 9.22 µM; in assay [10], 0.794 µM (active); in assay [11], 0.158 µM (active). Moreover, the activity change, negative = inhibition in assay [2] is 6.34%. Besides, the activity, negative = inhibition in assay [3] is -15.9%. Further, the Potency entry in assay [6] and in [7] was “inactive” each time.
Take `CN(C)CCCc1c2ccccc2nc2ccc(Cl)cc12`: the Potency was greater than 11.4 µM in assay [1], greater than 46 µM in [4], greater than 9.22 µM in assay [5] and 1.58 µM (active) in assay [12]. Further, the activity change, negative = inhibition in assay [2] is 14.2%. The activity, negative = inhibition in assay [3] was 18.2%. Moreover, the Potency result in assay [6] and in assay [7] was “inactive” in each case.
For `O=S(=O)(O)c1cc(O)c2c(O)c(N=Nc3cccc4ccccc34)c(S(=O)(=O)O)cc2c1`, the values for the Potency in assay [1], in assay [4] and in [5] were greater than 11.4 µM, greater than 46 µM and greater than 9.22 µM, respectively. Besides, in assay [2], the activity change, negative = inhibition was -2.93%. Moreover, in [3], the activity, negative = inhibition is 4.42%. Moreover, the Potency entry in assay [7] is “inactive”. Also, in assay [9], the activation is -26.6%.
On to `O[C@@H](c1cc(-c2ccc(Cl)cc2)nc2ccccc12)[C@@H]1CCCCN1`, for which the figures for the Potency in assay [1], in assay [5] and in assay [12] were greater than 11.4 µM, greater than 9.22 µM and 0.631 µM (active), respectively. The activity change, negative = inhibition in assay [2] is -7.25%. For the same compound, the activity, negative = inhibition in assay [3] was -6.67%. In addition, the Potency entry in assay [6] and in assay [7] was “inactive” each time.
Consider `O=C1c2ccccc2-c2ccc(N(Cc3ccc(Br)cc3)Cc3ccc(Br)cc3)cc21`, for which the Potency in assay [1] is greater than 11.4 µM; in assay [4], greater than 46 µM; in [5], greater than 9.22 µM. For the same compound, in assay [2], the activity change, negative = inhibition is -16.3%. Moreover, in [3], the activity, negative = inhibition was 4.89%. Moreover, the Potency result in assay [7] is “inactive”.
With `C[N@@+]1(Cc2ccc(Cl)c(Cl)c2)CCC[C@@H]1c1ccc[n+](Cc2ccc(Cl)c(Cl)c2)c1`, the Potency in [1] was greater than 11.4 µM; in [4], greater than 46 µM; in [5], greater than 9.22 µM; in assay [12] it was 3.16 µM (active). Further, in [2], the activity change, negative = inhibition was -3.2%. For the same compound, the activity, negative = inhibition in assay [3] was -0.293%. The Potency result in [6] and in assay [7] was “inactive” each time.
In the case of `c1cncc(CSc2ncnc3nc[nH]c23)c1`, the Potency in assay [1] is greater than 11.4 µM; in [4], greater than 46 µM; in assay [5], greater than 9.22 µM. For the same compound, in assay [2], the activity change, negative = inhibition was -2.25%. The activity, negative = inhibition in assay [3] was 8.79%. Moreover, the Potency entry in [6] and in assay [7] was “inactive” in each case.
Take `CN(C)Cc1cc(C(F)(F)F)ccc1C(O)(c1ccccc1)c1ccccc1`: the Potency in assay [1] was greater than 11.4 µM; in [4], greater than 46 µM; in assay [5] it was greater than 9.22 µM; in assay [10], 0.794 µM (active). Moreover, the activity change, negative = inhibition in assay [2] was 19.8%. Moreover, in assay [3], the activity, negative = inhibition was 9.65%. In addition, the Potency entry in [6], in [7] and in assay [8] was “inactive” throughout. Besides, in [9], the activation was 25.7%.
